Screening data as filed in PubChem.
PAX8 inh HTS – PAX8 transcriptional activity inhibition; RMG-I TPO-luciferase reporter, SteadyGlo, 24 h; inhibition, % at 12.6 µM; 360,000 compounds, 1.2% hits; AID 652154;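 active means mean replicate inhibition at least 60% with every replicate also reaching 60%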;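 further: luciferase light reporting Pax8 driven TPO promoter activity; plate controls were median of neutral control wells for no effect and mitoxantrone controls for full effect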
TRPM1 prom inh – MITF TRPM1 promoter inhibition in SK-MEL-5 cells; SK-MEL-5 TRPM1 promoter luciferase, 24 h; AID 488899; inhibition, % at 12.5 µM; 330,000 compounds, 0.83% hits;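 active means mean inhibition across replicates of 60% or more, whatever share of single replicates reaches that level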
LMP1 NFkB inh – Epstein-Barr LMP1 NF-kappaB reporter inhibition; LMP1-induced NF-kappaB luciferase reporter cells, luminescence; inhibition, % at 12.5 µM; 350,000 compounds, 0.69% hits; in the data active means inhibition above about 41%;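 further: 0% = neutral control wells and 100% = reference inhibitor control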
Shn3 3UTR inh – Schnurri-3 reporter inhibition in Clone20 osteoblasts; Clone20 osteoblast Shn3 3'UTR firefly luciferase, 24 h; inhibition, % at 12.5 µM; 360,000 compounds, 0.52% hits;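 active means mean inhibition of at least 75% with every replicate also reaching 75%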;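 further: 0% = median of neutral control wells and 100% = pilot-screen positive control compound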
LGR2 inh – Drosophila LGR2 receptor signaling inhibition | HEK293 LGR2, CRE-luciferase, bursicon-stimulated, 4 h | inhibition, % at 9.99 µM | 380,000 compounds, 0.35% hits | AID 720647;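 active means drop in luminescence signal, shown as inhibition above about 50% in the replicate tests, limit read from the data, passing the limit was not always enough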;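 further: agonist challenge used bursicon conditioned medium at about half maximal strength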
EWS-Fli block – inhibitors of EWS/Fli oncoprotein transcriptional activity. A673 NR0B1-luciferase reporter, viability-normalised. inhibition, % at 12.6 µM. 350,000 compounds, 0.67% hits. AID 651661;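 active means mean inhibition of at least 50% after viability correction, with every replicate also passing that limit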;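 further: firefly luciferase signal divided by Alamar Blue viability fluorescence both relative to DMSO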
* marks the source's active call; other numbers are inactive results; x = not tested or not shown; ! = not active in a repeat. Hits are enriched below; roughly 2.2% of the tested compounds scored in any of these assays.

SMILES | PAX8 inh HTS | TRPM1 prom inh | LMP1 NFkB inh | Shn3 3UTR inh | LGR2 inh | EWS-Fli block
C=CC[n+]1ccc(/C=C2\C=Cc3cc(C)ccc3N2CC)c2ccccc21 | x | 83.8* | 56.5* | 70.7 | x | x
O=C1c2ccc(-c3nc4ccccc4o3)cc2C(=O)N1Cc1cccnc1 | x | x | x | x | -44.3 | x
COc1ccc(OC)c(NC(=O)CN=[N+]=[N-])c1 | -4.7 | x | x | x | x | -3.8
Cn1c(=NC(=O)CCl)sc2ccccc21 | x | 25.4 | -16.9 | -16.5 | 2.4 | 73.5*
C[N+](C)(CCOc1ccccc1)Cc1ccccc1 (tested in a mixture with another compound) | 17.3 | -5.1 | -7.2 | 16.6 | -6.5 | x
COc1cccc(S(=O)(=O)Nc2ccc3c(c2)C(=O)N(C)[C@H]2CC[C@H](CC(=O)Nc4ccc(C(C)C)cc4)O[C@@H]2CO3)c1 | 66.1* | x | x | x | -17.0 | 11.4
COc1ccc(-c2cc(NC=O)c3ncc(-c4cccc(OC)c4)n3c2)cc1 | 8.5 | x | x | -5.7 | -14.4 | 44.9
COc1cc2c(c(OC)c1OC)-c1ccc(OC)c(=O)cc1C(NC(C)=O)CC2 (stereo unspecified) | 96.4* | 66.5* | 11.3 | -37.2 | 7.5 | 63.5*
Cc1cc(C(=O)COC(=O)CNC(=O)c2ccco2)c(C)n1Cc1ccco1 | 4.3 | -3.7 | -3.1 | 20.1 | 0.4 | x
O=C(C[C@H]1CC[C@H]2[C@@H](COC[C@H](O)CN2C(=O)Nc2ccc(Cl)c(Cl)c2)O1)NCc1ccc(Cl)cc1 | 69.7* | x | x | x | 0.7 | -9.2
O=C(Nc1ccc2c(c1)[C@@H]1C[C@H](CC(=O)N3CCOCC3)O[C@@H](CO)[C@@H]1O2)NC1CCCCC1 | -8.7 | x | x | x | -7.2 | 4.1
FC(F)Sc1ccc(-n2c(-c3ccc(Cl)cc3)c[n+]3c2CCC3)cc1 | 67.3* | 46.6 | -4.0 | 1.8 | 33.9 | 8.7
COc1ccc(C(=O)NC(CO)c2nnc(SCc3ccc(Cl)c(Cl)c3)n2C)cc1 (stereo unspecified) | x | 6.1 | -12.6 | -0.6 | -6.3 | x
Nc1ccc(S(=O)(=O)Nc2cnc3ccccc3n2)cc1 | -14.9 | -3.2 | -1.6 | -9.7 | -9.4 | -14.8
CN1CCN(CC(=O)Nc2cccc(S(=O)(=O)N(C)c3ccccc3)c2)CC1 | 12.8 | -7.3 | 74.0* | -43.6 | x | 1.5
CCOC(=O)c1ccc(N=c2sc(C(=O)OC)cc(=O)n2CCCN2CCOCC2)cc1 | -24.6 | -1.3 | 14.3 | -22.7 | 27.0 | -1.6
C[C@@H](NC(=O)[C@@H]1[C@@H](CO)[C@@H]2Cn3c(cccc3=O)[C@@H]2N1Cc1cccnc1)c1ccccc1 | x | x | x | x | 18.4 | -4.7
C[C@@H]1CN([C@@H](C)CO)C(=O)c2cc(NC(=O)Nc3ccc4c(c3)OCO4)ccc2O[C@H]1CN(C)Cc1ccc(Cl)c(Cl)c1 | x | x | x | x | 1.0 | -4.6
CCN1CCN(c2ccc(S(=O)(=O)N3CCCCC3)cc2NC(=O)/C=C/c2ccc([N+](=O)[O-])cc2)CC1 | 41.1 | 47.2 | 7.3 | -36.5 | 1.1 | 57.4*
CCCCC1(CO)C(=O)N(c2ccccc2)N(c2ccccc2)C1=O | 1.5 | -5.3 | -5.2 | x | 5.3 | -0.4
COc1ccc(-c2ccc(CN3C(C(C)C)C(=O)N(Cc4cn(CCC5OCCCO5)nn4)CCS3(=O)=O)cc2)cn1 (stereo unspecified) | -8.1 | x | -11.4 | 18.1 | -19.5 | 3.5
CCN(CC)c1ccc2cc(-c3nc4ccccc4n3C)c(=O)oc2c1 | x | -7.8 | -25.0 | 12.7 | -48.6 | x
CC(C)CNc1ncnc2c1ncn2[C@H]1CN(Cc2ccco2)C[C@@H](CO)O1 | 83.6* | x | x | 3.5 | -7.3 | -9.5
COc1ccc2nc(C)cc(NCc3cccc(C(F)(F)F)c3)c2c1 | 21.8 | 69.0* | -12.6 | 70.6 | -9.9 | 22.0
COc1cc(-c2ccc3oc(-c4ccsc4)cc(=O)c3c2)cc(OC)c1OC | 5.1 | 26.0 | 22.8 | 9.0 | 64.1* | -6.8
SMILES | PAX8 inh HTS | TRPM1 prom inh | LMP1 NFkB inh | Shn3 3UTR inh | LGR2 inh | EWS-Fli block
C[C@@H]1CN([C@H](C)CO)C(=O)c2cc(NC(=O)CCCCCC(=O)Nc3ccccc3N)ccc2O[C@@H](C)CCCCO[C@@H]1CN(C)C(=O)C1CCCCC1 | -13.2 | x | x | x | 12.9 | -2.1
CC(=O)c1cccc(-c2ccnc3c2CC(C(=O)NCC2CCOCC2)O3)c1 (stereo unspecified) | 35.9 | x | x | -31.3 | -6.6 | 66.1*
COc1ccc(/C=C2/SC(=S)N(c3ccc(S(=O)(=O)Nc4nccs4)cc3)C2=O)cc1 | 15.6 | 1.4 | 5.7 | 24.6 | 30.1 | 9.7
CC1=NOC(=O)/C1=C/c1ccc(O)c(Br)c1 | 14.3 | 2.3 | 9.5 | -1.8 | 0.9 | -4.2
CCC(=O)N1CC2(C1)CN(C(=O)Nc1ccccc1F)[C@H](CO)c1c2c2ccc(OC)cc2n1C | x | x | x | x | -9.4 | -8.2
CN1c2ccc(-c3cccc(F)c3)cc2[C@@H]2[C@@H](CCN2C(=O)Cc2ccccc2)[C@@H]1CO | 75.1* | x | x | x | 8.6 | 1.6
CC(C)(C)NC(=O)C(c1ccccc1)n1c(=O)c(-c2cc3ccccc3[nH]2)nc2ccccc21 (stereo unspecified) | 10.4 | x | x | x | 7.5 | 6.3
COc1ccc(/C=N/N=C/c2ccc(OC)c(OC)c2)cc1OC | 7.0 | -3.4 | 44.3* | -0.9 | x | x
Cc1ccc(C(=O)/C=C/Nc2ccccn2)cc1 | x | 70.5* | 68.6* | 68.9 | x | x
CC(=O)Nc1ccc(-c2ccnc3c2CC(C(=O)NCCc2ccccc2)O3)cc1 (stereo unspecified) | x | x | x | -21.9 | 3.3 | 4.3
C[C@H](CO)N1C[C@H](C)[C@@H](CN(C)Cc2ccc3c(c2)OCO3)Oc2c(NC(=O)Nc3ccc(C(F)(F)F)cc3)cccc2C1=O | x | x | x | x | 59.9* | 5.8
CC(=O)c1ccc(Nc2cc(C)nc3ccc(C)cc23)cc1 | 22.1 | 42.0 | -31.1 | -2.0 | 62.2* | 13.8
Cc1c(O)ccc2c(CN3CCN(Cc4ccccc4)CC3)cc(=O)oc12 | 0.2 | -3.0 | 1.0 | -16.0 | 13.6 | -8.5
NS(=O)(=O)c1cccc(NC(=O)c2cc(=O)c3ccccc3o2)c1 | -8.4 | -10.5 | 1.7 | -21.5 | 0.4 | -15.0
COc1cccc(-c2ccc3c(c2)[C@H]2[C@H](CCN2S(=O)(=O)c2cccc(OC)c2)[C@@H](CO)N3)c1 | 29.1 | x | x | x | 14.2 | -5.8
COC(=O)c1ccc2c(c1)C(NC(C)=O)CCc1cc(OC)c(OC)c(OC)c1-2 (stereo unspecified) | 85.2* | 34.8 | 0.5 | 12.3 | -13.0 | 46.4
Cc1ccc(N(C)S(=O)(=O)c2ccc(-c3cc(C)no3)s2)cc1 | 26.1 | 27.3 | -2.1 | 16.9 | -10.5 | 54.0*
COc1ccc(NC(=O)Nc2ccc3c(c2)C(=O)N([C@H](C)CO)C[C@H](C)[C@H](CN(C)Cc2ccc(C(F)(F)F)cc2)OCCCC[C@H](C)O3)cc1 | 99.1* | x | x | x | 8.1 | -3.4
COc1ccc(-c2cn(CC[C@@H]3CC[C@H](NC(=O)Cc4ccccn4)[C@@H](CO)O3)nn2)cc1 | 78.3*! | x | x | x | 10.1 | -6.6
CCCC(=O)NC(c1ccc(OC)c(OC)c1)c1c(O)ccc2ccccc12 (stereo unspecified) | x | 9.6 | -2.1 | 0.0 | x | x
COc1ccc(CN(C)C[C@H]2OCCCC[C@H](C)Oc3ccc(NC(=O)Nc4ccc(C(F)(F)F)cc4)cc3C(=O)N([C@H](C)CO)C[C@@H]2C)cc1 | 83.2* | x | x | x | 20.4 | 71.1*
